# According to ChEMBL document CHEMBL3433997, “St. Jude Leishmania screening dataset” (2016):
# Legend:
# Type in all cases: functional
# [1] = molecular target: Solute carrier family 2, facilitated glucose transporter member 1 (Homo sapiens) (UniProt P11166); assay: ST_JUDE_LEISH: Cytotoxicity at 2uM final concentration against transgenic Leishmania Mexicana promastigotes LmGLUT1 that are glucose transport deficient and complemented with the human glucose transporter GLUT1. Activity is measured by DNA content using SYBR green in vitro
# [2] = molecular target: Hexose transporter 1 (Plasmodium falciparum) (UniProt O97467); assay: ST_JUDE_LEISH: Cytotoxicity at 2uM final concentration against transgenic Leishmania Mexicana promastigotes LmPfHT that are glucose transport deficient and complemented with the Plasmodium falciparum hexose transporter. Activity is measured by DNA content using SYBR green in vitro
# [3] = molecular target: Glucose transporter (Leishmania mexicana) (UniProt O61059); assay: ST_JUDE_LEISH: Cytotoxicity at 2uM final concentration against transgenic Leishmania Mexicana promastigotes LmGT2 that are glucose transport deficient and complemented with the L. Mexicana glucose transporter 2. Activity is measured by DNA content using SYBR green in vitro
# Sequence of Solute carrier family 2, facilitated glucose transporter member 1 (Homo sapiens) (P11166 whole entry): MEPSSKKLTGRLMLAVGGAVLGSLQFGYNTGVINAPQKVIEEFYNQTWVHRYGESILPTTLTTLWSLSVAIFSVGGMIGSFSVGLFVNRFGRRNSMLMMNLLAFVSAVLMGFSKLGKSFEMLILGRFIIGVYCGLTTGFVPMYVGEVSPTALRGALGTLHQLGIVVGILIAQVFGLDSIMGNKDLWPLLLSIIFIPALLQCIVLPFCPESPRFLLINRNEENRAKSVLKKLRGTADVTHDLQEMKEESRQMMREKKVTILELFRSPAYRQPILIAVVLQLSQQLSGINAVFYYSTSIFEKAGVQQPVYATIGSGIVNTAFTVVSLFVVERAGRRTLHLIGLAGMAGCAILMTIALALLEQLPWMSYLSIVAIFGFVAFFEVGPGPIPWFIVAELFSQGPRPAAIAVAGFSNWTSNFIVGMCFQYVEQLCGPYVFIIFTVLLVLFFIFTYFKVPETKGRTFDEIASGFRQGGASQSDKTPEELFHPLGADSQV
Structure (SMILES),inhibition [1] [%],inhibition [2] [%],inhibition [3] [%]
COC(=O)c1ccc2nc(-c3ccc(C(=O)NCc4ccc(Cl)c(Cl)c4)cc3)[nH]c2c1,3.81,3.6,3.51
c1ccc2c(CNCCCCCCNCc3c(OCC4CC4)ccc4ccccc34)c(OCC3CC3)ccc2c1,51.5,69.8,37.4
CC1CCCN(S(=O)(=O)c2cc(Br)cc3c2N(C(=O)C2CC2)CC3)C1 (stereo unspecified),2.64,2.33,1.02
O=C(/C=C/c1ccc(Cl)c(Cl)c1)NCCCCCN1CCC(NC(=O)NC2CCCCC2)CC1,1.02,0.4,1.22
CCOc1cc(C)ccc1C1CCN(CCCCNC(=O)c2cnc(-c3ccc(C(F)(F)F)cc3)[nH]2)CC1,-1.9,2.12,-0.53
CC(C)CNCc1cccc(-c2cccc(CNc3ccc4ncccc4c3)c2)c1,2.92,1.32,2.08
Cn1nc(C(=O)N2CCC(c3[nH]ncc3Cc3ccccc3)CC2)c2ccccc2c1=O,0.16,2.06,2.12
CN(C1CCC(NC(=O)/C=C/c2ccccc2)CC1)C1CC2(CCN(C(=O)OC(C)(C)C)CC2)c2ccccc21 (stereo unspecified),9.97,5.58,6.01
COc1ccc(CNC2CCN(C)CC2)cc1-c1ccc(S(=O)(=O)NCc2ccccc2)cc1,3.88,4.24,5.02
COc1ccc(Nc2nccc(-c3cccc(NC(=O)c4cc5cc(F)ccc5[nH]4)c3)n2)cc1,3.61,0.11,-1.2
CCOc1cc(O)c(-c2nc(N)ncc2-c2ccc3c(c2)OCCO3)cc1CC,9.25,11,4.66
Cc1cc(-c2ccc(NC(=O)N3CCc4cc(Br)c(N5CCN(C)CC5)cc43)cc2)ccc1C#N,11.9,18.9,8.55
